Source: PubChem BioAssay (NCATS)
Inconclusive results are not listed. The source made the active and inactive calls. The call rests on the fitted dose curve; in most records, active means well fitted cell-killing curve with a large enough effect; inconclusive means small, poorly fitted or top-dose-only effect; inactive means flat fitted curve, though single readings scatter. Positions of bridges follow the written chain, without caps; N, C: chain ends. Non-standard residues stand in square brackets, D forms with d. Residues, ends and D or L forms follow the SMILES beside them. ξ: configuration not given here. *: point of attachment. Octanoyl(6-Me) = CCC(C)CCCCC(=O)*; ξThr(3R) = C[C@@H](O)C(N)C(=O)O; dDab = NCC[C@@H](N)C(=O)O; Dab = NCC[C@H](N)C(=O)O

Experiment: qHTS of pediatric cancer cell lines to identify multiple opportunities for drug repurposing: Primary screen for U-2 OS cells (AID 1347096); further: nearly all actives have a fitted effect of over 50% in size
Conditions: U-2 OS viability, CellTiter-Glo luminescence, 48 h; series mostly up to 46 µM; activity change, negative = cytotoxic: at the top concentration
Description: Drug repurposing or repositioning has been offered as a strategy for drug development in oncology programs. This approach has special potential for childhood cancers and other rare or orphan diseases, where the expected return on new drug development has been a disincentive to pharmaceuticals.
In this project we exploit the poly-pharmacology of drugs to discover new indications via phenotypic screening of a panel of 19 well-characterized cell lines derived from solid tumors seen in children and adolescents. The goal is to identify approved drugs with previously unrecognized anticancer properties that has the potential to reveal new mechanisms and biological processes involved in carcinogenesis or drug resistance. We employed a titration-based paradigm (quantitative high-throughput screening or qHTS), where all compounds were tested at multiple concentrations for their effect on cell viability. Concentration-response curves (CRCs) were derived directly from the primary screen, and both potency and efficacy values were used to identify compounds with robust bioactivity profiles. We screened the NIH Chemical Genomics Center (NCGC) Pharmaceutical Collection (NPC) and Mechanism Interrogation Plate (MIPE) small molecule collections of approved and investigational compounds against these cell lines; and measured metabolically active cells after 48 hours of compound treatment as a proxy for cell viability.
Assay Submitter: Nathalia J. Martinez, National Center for Advancing Translational Sciences, National Institutes of Health, Rockville, MD, USA; email: natalia.martinez@nih.gov
[1] Shen, M et al. Quantitative high-throughput phenotypic screening of pediatric cancer cell lines identifies multiple opportunities for drug repurposing. Oncotarget 2017 Dec 19;9(4):4758-4772. PMID 29435139.
The cells were obtained from University of North Carolina (UNC), Pediatric Preclinical Testing Program (PPT), and Coriell Institute (CI).
qHTS cell viability assay:
Cells were assayed in growth media at a density of 500-1,000 cells/well. Five microliters of cells were dispensed into 1,536-well, white, solid-bottom, TC-treated plates (Greiner Bio One) using a multidrop dispenser and incubated at 37 degrees C, 5% CO2, under a humidified atmosphere for 5 hours. Twenty-three nanoliters of compounds and controls (neutral control DMSO or positive control bortezomib at final concentration of 2.3 µM) were subsequently transferred by Kalypsys pintool. For primary screens, the MIPE collection was tested at 11-point dilutions (final concentrations range from 0.78 nM to 46 µM) and the NPC collection at 8-point dilutions (final concentrations range from 0.59 nM to 46 µM). Compounds tested in follow-up screens were assayed at 11-point dilutions. Cells were incubated for 48 hours, followed by addition of 3 µL of CellTiter-Glo (Promega). After a 15 min incubation at room temperature, samples were analyzed for luminescence intensity using a ViewLux High-throughput CCD imager equipped with clear filters.
Potency means the concentration at half of the fitted maximal effect.

Row | SMILES | activity change, negative = cytotoxic | Potency
1 | C[C@]12CCC(=O)C=C1[C@@H]1CC1[C@H]1[C@H]3[C@@H]4C[C@H]4[C@@]4(CCC(=O)O4)[C@@]3(C)CC[C@H]12 (stereo not given in full) | -14% (inactive) | 
2 | C[N+]1(C)[C@@H]2C[C@@H](OC(=O)C(O)(c3cccs3)c3cccs3)C[C@H]1[C@@H]1O[C@@H]12 | 10.8% (inactive) | 
3 | C[C@H]1COc2c(N3CCN(C)CC3)c(F)cc3c(=O)c(C(=O)O)cn1c23 | 31.4% (inactive) | 
4 | CN[C@H]1[C@@H](O)[C@@H]2O[C@@H]3O[C@H](C)CC(=O)[C@]3(O)O[C@@H]2[C@@H](NC)[C@H]1O |  | 2.96 µM (active)
5 | O=C(O)c1ccc(Nc2ncc3c(n2)-c2ccc(Cl)cc2C(c2c(F)cccc2F)=NC3)cc1 | 0.136% (inactive) | 
6 | CCCCCCCCCCCCCCCC(=O)OC[C@@H](NC(=O)C(Cl)Cl)[C@H](O)c1ccc([N+](=O)[O-])cc1 | 7.91% (inactive) | 
7 | CC(=O)SCC(Cc1ccccc1)C(=O)NCC(=O)OCc1ccccc1 (stereo not given) |  | 3.72 µM (active)
8 | C=CC(=O)Nc1ccc2ncnc(Nc3ccc(OCc4cccc(F)c4)c(Cl)c3)c2c1 |  | 5.9 µM (active)
9 | CCNC(=O)c1cc2c(-c3cc(OCCN4CCCC4)c(Cl)cc3Cl)nc(N)nc2s1 | 20.7% (inactive) | 
10 | CC(=O)OCC(=O)[C@@]1(O)CC[C@H]2[C@@H]3CCC4=CC(=O)CC[C@]4(C)[C@@H]3C(=O)C[C@@]21C | -4.25% (inactive) | 
11 | CCCCOc1ccc(C(=O)Nc2ccc(F)cc2F)cc1 | -4.9% (inactive) | 
12 | CON=C(C(=O)N[C@@H]1C(=O)N2C(C(=O)O)=C(Cn3ccc(=N)n3CCO)CS[C@H]12)c1csc(N)n1 | 5.3% (inactive) | 
13 | CC(Cc1ccc(O)c(O)c1)(NN)C(=O)O (stereo not given) | 1.59% (inactive) | 
14 | CC1(C)CC(O)CC(C)(C)N1[O] | 9.52% (inactive) | 
15 | Cc1cncc2cccc(S(=O)(=O)N3CCCN(C(=O)CN)C[C@@H]3C)c12 | -10.9% (inactive) | 
16 | O=C(C=CC=Cc1ccc2c(c1)OCO2)N1CCCCC1 | -0.927% (inactive) | 
17 | Cn1cc(C=CC(=O)c2cccc(F)c2)cc1C=CC(=O)NO | 9.01% (inactive) | 
18 | CC(C)(N)c1ccc(-c2nc3ccccc3nc2-c2ccccc2)cc1 | -22.1% (inactive) | 
19 | Oc1ccc(-c2ccc(-c3cc(Nc4cccc(CNC5CC5)c4)n[nH]3)cc2)c(O)c1 |  | 5.9 µM (active)
20 | NC1=N[C@H]2[C@H](CS[C@H]2CCCCC(=O)O)N1 | 14.4% [at 16.1 µM] (inactive) | 

Row | SMILES | activity change, negative = cytotoxic | Potency
21 | Cc1coc2c1C(=O)C(=O)c1c-2ccc2c(C)cccc12 | 7.03% (inactive) | 
22 | CCC(C)CCCCC(=O)N[C@@H](CCN)C(=O)NC(C(=O)N[C@H](CCN)C(=O)N[C@@H]1CCNC(=O)C([C@@H](C)O)NC(=O)[C@@H](CCN)NC(=O)[C@@H](CCN)NC(=O)[C@@H](CC(C)C)NC(=O)[C@H](Cc2ccccc2)NC(=O)[C@H](CCN)NC1=O)[C@@H](C)O (stereo partly drawn) ({Octanoyl(6-Me)}-[Dab][ξThr(3R)][dDab][dDab][Dab]F[dL][dDab][dDab][ξThr(3R)]; lactam 4-C) | 10.6% (inactive) | 
23 | C=C1C[C@@]2(O)O[C@@]3(C[C@H]2C(C)C)[C@H](C)CC[C@H]13 | 11.3% (inactive) | 
24 | OCC(O)C(O)C(O)CO (stereo not given) | 1.78% (inactive) | 
25 | CCOC(=O)C1=C(C)NC(=S)NC1c1cccc(O)c1 (stereo not given) | 5.98% (inactive) | 
26 | COc1cccc2c1C(=O)c1c(O)c3c(c(O)c1C2=O)C[C@@](O)(C(=O)CO)C[C@@H]3O[C@H]1C[C@H](N)[C@H](OC2CCCCO2)[C@H](C)O1 (stereo not given in full) | 7.63% (inactive) | 
27 | CCN(CC)CCCCNc1ncc2c(n1)N(C)C(=O)N(c1c(Cl)c(OC)cc(OC)c1Cl)C2 | 8.41% (inactive) | 
28 | CN(C)CC[C@H](c1ccc(Cl)cc1)c1ccccn1 | -1.66% (inactive) | 
29 | C[C@](Cc1c[nH]c2ccccc12)(NC(=O)OC1C2CC3CC(C2)CC1C3)C(=O)NC[C@H](NC(=O)CCC(=O)O)c1ccccc1 (stereo not given in full) | -2.99% (inactive) | 
30 | CC(C)N(CC[C@H](c1ccccc1)c1cc(CO)ccc1O)C(C)C | 15.1% (inactive) | 
31 | Cn1cc(-c2ccc3ncc(Cc4ccc5ncccc5c4)n3n2)cn1 | -2.28% (inactive) | 
32 | CC(Oc1ccc(O)cc1)(P(=O)(O)O)P(=O)(O)O | 0.914% (inactive) | 
33 | COc1cc(N2CCC(C(N)=O)CC2)ccc1Nc1nc(N)c(Cl)c(Nc2ccccc2S(=O)(=O)C(C)C)n1 | -5.12% (inactive) | 
34 | C=CC[C@@H]1C=C(C)C[C@H](C)C[C@H](OC)[C@H]2O[C@@](O)(C(=O)C(=O)N3CCCC[C@H]3C(=O)O[C@H](C(C)=C[C@@H]3CC[C@H](O)[C@H](OC)C3)[C@@H](C)[C@@H](O)CC1=O)[C@@H](C)C[C@@H]2OC | -7.63% (inactive) | 
35 | N#CNC(=NCCCCCCOc1ccc(Cl)cc1)Nc1ccncc1 |  | 0.0187 µM (active)
36 | O=C(NNC(=O)c1ccc(CNS(=O)(=O)c2ccc(F)c(Cl)c2)cc1)c1ccccc1 | 13.5% (inactive) | 
37 | c1cc(CN2CCCNCCNCCCNCC2)ccc1CN1CCCNCCNCCCNCC1 | 15% (inactive) | 
38 | COC(=O)C=CC(=O)OC | -1.08% (inactive) | 
39 | NC[C@H]1O[C@H](O[C@H]2[C@@H](O)[C@@H](O[C@H]3O[C@H](CO)[C@@H](O)[C@H](N)[C@@H]3O)[C@H](N)C[C@@H]2N)[C@H](N)C[C@H]1O | 16.7% (inactive) | 
40 | CC(C)OC(=O)[C@H](C)N[P@](=O)(OC[C@H]1O[C@@H](n2ccc(=O)[nH]c2=O)[C@](C)(F)[C@H]1O)Oc1ccccc1 | -5.01% (inactive) | 
